The whole screen tested about 5,500 compounds, of which about 2,000 (36%) were called active. Roughly 18% stayed inconclusive and do not appear here. No stated cut-off is given here; in the data, active means normalized growth mostly below about 0.91 (no sharp cut-off); inconclusive means no clear call, values can overlap the other calls; inactive means mostly above about 0.92. Some of the results follow.
Experiment: chemical genetic growth profiling, strain panel (AID 1159580);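 further: tested at 20 µM; growth read once vehicle control cultures reached saturation at 30 °C; 1 = growth at the plate median or of vehicle wells; lower values mean less growth of the strain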
Conditions: S. cerevisiae deletion strains, growth OD

Measured: normalized growth

O=C(O)c1ccccc1Nc1cccc(OCc2ccc3ccccc3n2)c1
inactive: locus YAL013W, strain DEP1, active compounds read low 0.996 | locus YAL040C, strain CLN3, active compounds read low 0.932 | locus YCL061C, strain MRC1 (second series), active compounds read low 0.997 | locus YDR150W, strain NUM1, active compounds read low 1 | locus YDR363W, strain ESC2, active compounds read low 1 | locus YER002W, strain NOP16, active compounds read low 1.01 | locus YGR078C, strain PAC10, active compounds read low 0.967 | locus YHR030C, strain SLT2, active compounds read low 1.03 | locus YHR079C, strain IRE1, active compounds read low 1.03 | locus YJL095W, strain BCK1, active compounds read low 1.05 | locus YJR066W, strain TOR1, active compounds read low 0.968 | locus YJR075W, strain HOC1, active compounds read low 1.01 | locus YLR113W, strain HOG1, active compounds read low 1.01 | locus YMR263W, strain SAP30, active compounds read low 0.999 | locus YMR307W, strain GAS1, active compounds read low 1.04 | locus YNL128W, strain TEP1, active compounds read low 0.957 | locus YNL153C, strain GIM3, active compounds read low 1.04 | locus YNL175C, strain NOP13, active compounds read low 0.94 | locus YNL183C, strain NPR1, active compounds read low 0.981 | locus YNL197C, strain WHI3, active compounds read low 0.934 | locus YNL224C, strain SQS1, active compounds read low 0.95 | locus YNL322C, strain KRE1, active compounds read low 1.02 | locus YOR083W, strain WHI5 (second series), active compounds read low 0.959 | locus YOR231W, strain MKK1, active compounds read low 1.02 | locus YPL241C, strain CIN2, active compounds read low 0.989 | locus YPL256C, strain CLN2, active compounds read low 1.02

— PubChem BioAssay AID1159580 (chemical genetic matrix, 2015)
